Inconclusive results are not listed. A call without a number means that no potency is given here. Unmarked numbers belong to inactive results. Activity calls are given as the source filed them. Calls follow the shape of the dose curve; as a rule, active = well fitted inhibition curve with a large enough effect; inconclusive = small, poorly fitted or top-dose-only effect; inactive = flat fitted curve, though single readings scatter.
What follows are compounds tested on WaGa (assay: qHTS assay to identify novel small-molecules to repurpose for Merkel cell carcinoma treatment (AID 1296009; also: nearly all actives have a fitted effect of over 60% in size)). Details: MCC and control cell lines, CellTiter-Glo viability, 72 h; series mostly up to 46 µM.
Outline: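 Cell viability measured by CellTiter-Glo following 72 hr compound treatment at 37 degree celsius, with NPC and MIPE libraries tested in 8- and 11-point concentration series.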
Potency is read from the fitted curve at half-maximal effect.

`CN(CC(=O)N(Cc1ccc(C2CCCCC2)cc1)c1ccc(C(=O)O)c(O)c1)S(=O)(=O)c1c(F)c(F)c(F)c(F)c1F` was tested. Which Potency did it give?
Its Potency is 6620 nM (active).

With `Oc1cc2c(cc1O)C1c3ccc(O)c(O)c3OCC1(O)C2` (stereo unspecified) as the compound, how does the Potency read?
The Potency was “inactive”.

Which Potency does the source give for `O=[N+]([O-])c1cn2c(n1)OC[C@@H](OCc1ccc(OC(F)(F)F)cc1)C2` here?
The Potency was “inactive”.

With `O=C(O)CCCCCC(=O)NN=C1CCCC1` as the compound, how does the Potency read?
The Potency was “inactive”.

With `c1cc(CN2CCCNCCNCCCNCC2)ccc1CN1CCCNCCNCCCNCC1` as the compound, how does the Potency read?
The Potency was “inactive”.

For `CC(=O)OCC(=O)[C@@]12N=C(C)O[C@H]1C[C@H]1[C@@H]3CCC4=CC(=O)C=C[C@]4(C)[C@@H]3[C@@H](O)C[C@@]12C`, which Potency is on record?
The Potency was “inactive”.

For `C=CCNc1c(O)cc2c(O)c1C[C@@H](C)C[C@H](OC)[C@@H](O)[C@@H](C)C=C(C)[C@H](OC(N)=O)[C@@H](OC)C=CC=C(C)C(=O)N2`, which Potency is on record?
Its Potency is 2090 nM (active).

`CC(=O)[C@]1(O)Cc2c(O)c3c(c(O)c2[C@@H](O[C@H]2C[C@H](N)[C@@H](O)[C@H](C)O2)C1)C(=O)c1ccccc1C3=O` was tested. Which Potency did it give?
Its Potency is 83.3 nM (active).

Which Potency does the source give for `CC(=O)N[C@H]1[C@@H]([C@H](O)[C@H](O)CO)OC(C(=O)O)=C[C@@H]1N=C(N)N` here?
The Potency was “inactive”.

Which Potency does the source give for `CC[C@@]1([C@@H]2O[C@@H]([C@H]3O[C@@](O)(CO)[C@H](C)C[C@H]3C)C[C@H]2C)CC[C@H]([C@]2(C)CC[C@]3(C[C@H](O)[C@@H](C)[C@@H]([C@@H](C)[C@@H](OC)[C@H](C)C(=O)O)O3)O2)O1` here?
The Potency was 457 nM (active).

Which Potency does the source give for `C[C@@H](NCc1cc2ccccc2[nH]1)c1cccc2ccccc12` here?
Its Potency is “inactive”.

With `COc1cc(C=CC(=O)CC(=O)C=Cc2ccc(O)c(OC)c2)ccc1O` as the compound, how does the Potency read?
The Potency was 9590 nM (active).

With `COc1ccnc2[nH]cc(C(=O)C(=O)N3CCN(C(=O)c4ccccc4)C[C@@H]3C)c12` as the compound, how does the Potency read?
Its Potency is “inactive”.

With `Nc1nc2c(c(=O)[nH]1)N(C=O)[C@H](CNc1ccc(C(=O)N[C@@H](CCC(=O)O)C(=O)O)cc1)CN2` as the compound, how does the Potency read?
Its Potency is “inactive”.

For `N#Cc1cc(NC(=O)Nc2nnc(-c3ccncc3)s2)ccc1-c1cn[nH]c1`, which Potency is on record?
The Potency was “inactive”.

How did the Potency turn out when `COC(=O)[C@H](CCCN=C(N)N)NS(=O)(=O)c1ccc(C)cc1` was run?
The Potency was “inactive”.

With `CN(C)c1ccc(C(=O)NCCCCCCC(=O)NO)cc1` as the compound, how does the Potency read?
The Potency was 662 nM (active).

With `COC(=O)[C@@H]1[C@H]2C[C@@H]3c4[nH]c5ccccc5c4CCN3C[C@@H]2CC[C@@H]1O` as the compound, how does the Potency read?
The Potency was “inactive”.

With `CN[C@H](CC(C)C)C(=O)N[C@H]1C(=O)N[C@@H](CC(N)=O)C(=O)N[C@@H]2C(=O)N[C@H]3C(=O)N[C@H](C(=O)N[C@H](C(=O)O)c4cc(O)cc(O)c4-c4cc3ccc4O)[C@H](O)c3ccc(c(Cl)c3)Oc3cc2cc(c3O[C@@H]2O[C@H](CO)[C@@H](O)[C@H](O)[C@@H]2O[C@H]2C[C@](C)(N)[C@H](O)[C@H](C)O2)Oc2ccc(cc2Cl)[C@H]1O` as the compound, how does the Potency read?
Its Potency is “inactive”.

With `C[C@H](NCc1ccc(OCc2cccc(F)c2)cc1)C(N)=O` as the compound, how does the Potency read?
Its Potency is 18700 nM (active).

How did the Potency turn out when `CC(C)NC[C@@H](C(=O)N1CCN(c2ncnc3c2[C@H](C)C[C@H]3O)CC1)c1ccc(Cl)cc1` was run?
Its Potency is 2090 nM (active).

For `Cn1cc(-c2cnn3c(N)c(Br)c([C@H]4CCCNC4)nc23)cn1`, which Potency is on record?
The Potency was 1320 nM (active).

With `N#CC(=C(N)Sc1ccc(N)cc1)c1ccccc1C(F)(F)F` as the compound, how does the Potency read?
Its Potency is “inactive”.

With `CCc1cc(C(C)=NOCc2ccc(C3CCCCC3)c(C(F)(F)F)c2)ccc1CN1CC(C(=O)O)C1` as the compound, how does the Potency read?
The Potency was “inactive”.

Which Potency does the source give for `COc1cc2c(cc1OC)[C@@H]1C(=O)c3ccc4c(c3O[C@@H]1CO2)C=CC(C)(C)O4` here?
Its Potency is 662 nM (active).

How did the Potency turn out when `Nc1cccc2c1C(=O)N(C1CCC(=O)NC1=O)C2=O` (stereo unspecified) was run?
The Potency was “inactive”.

Which Potency does the source give for `O=C(O)C[C@H](O)C[C@H](O)C=Cc1c(C2CC2)nc2ccccc2c1-c1ccc(F)cc1` here?
Its Potency is 7430 nM (active).

How did the activity change, negative = cytotoxicity turn out when `CCN1CCN(C(=O)N[C@H](C(=O)N[C@@H]2C(=O)N3C(C(=O)O)=C(CSc4nnnn4C)CS[C@@H]23)c2ccc(O)cc2)C(=O)C1=O` was run?
The activity change, negative = cytotoxicity was -1.78% [at 9.22 µM].

How did the Potency turn out when `OC[C@H]1OC(O)C[C@@H](O)[C@H]1O` (stereo partly specified) was run?
Its Potency is “inactive”.

How did the Potency turn out when `CC(=O)O[C@]1(C(C)=O)CC[C@H]2[C@@H]3C=C(C)C4=CC(=O)CC[C@]4(C)[C@@H]3CC[C@@]21C` was run?
Its Potency is 1870 nM (active).

`CC(C)OC(=O)[C@H](C)N[P@](=O)(OC[C@H]1O[C@@H](n2ccc(=O)[nH]c2=O)[C@](C)(F)[C@H]1O)Oc1ccccc1` was tested. Which Potency did it give?
The Potency was “inactive”.

`COc1ccc(CCC(=O)c2c(O)cc(O[C@@H]3O[C@H](CO)[C@@H](O)[C@H](O)[C@@H]3O[C@@H]3O[C@@H](C)[C@H](O)[C@@H](O)[C@@H]3O)cc2O)cc1O` was tested. Which Potency did it give?
The Potency was “inactive”.

With `O=C(Nc1cccc(Nc2ncc(Br)c(NCCc3cnc[nH]3)n2)c1)N1CCCC1` as the compound, how does the Potency read?
The Potency was 2960 nM (active).

Which Potency does the source give for `C#C[C@]1(O)CC[C@@H]2[C@@H]3CCC4=CC(=O)CC[C@@H]4[C@H]3CC[C@@]21CC` here?
The Potency was “inactive”.

With `CC(C)(O)[C@H]1CC[C@@](C)([C@H]2[C@@H](O)C[C@@]3(C)[C@@H]4C[C@H](O[C@@H]5O[C@H](CO)[C@@H](O)[C@H](O)[C@@H]5O)[C@H]5C(C)(C)[C@@H](O[C@@H]6OC[C@@H](O)[C@H](O)[C@@H]6O)CC[C@@]56C[C@@]46CC[C@]23C)O1` as the compound, how does the Potency read?
Its Potency is “inactive”.

Which Potency does the source give for `CC(=O)N1CCN(c2ccc(OCc3nn(C)c(C)c3-c3cccc4c(CCCOc5cccc6ccccc56)c(C(=O)O)n(Cc5cccnc5)c34)cc2)CC1` here?
Its Potency is 83.3 nM (active).

Reference: PubChem BioAssay (NCATS)
